# Experimental data reported in paper PMC12215968.
# Legend:
# [1] = target: Creatine kinase U-type, mitochondrial (UniProt P12532); assay: cross-link between two proteins; cross-linking mass spectrometry
# [2] = target: Heat shock-related 70 kDa protein 2 (UniProt P54652); assay: cross-linking mass spectrometry
# [3] = target: Heat shock protein 105 kDa (UniProt Q92598); assay: cross-link between two proteins; cross-linking mass spectrometry
# [4] = target: Ubiquitin-ribosomal protein eS31 fusion protein (UniProt P62979); assay: as above
# [5] = target: ATP synthase F(1) complex subunit gamma, mitochondrial (UniProt Q91VR2); assay: as above
# [6] = target: Heterogeneous nuclear ribonucleoprotein A1-like 2 (UniProt Q32P51); assay: as above
# [7] = target: 26S proteasome non-ATPase regulatory subunit 1 (UniProt Q99460); assay: as above
# [8] = target: NADH dehydrogenase [ubiquinone] 1 beta subcomplex subunit 5, mitochondrial (UniProt Q9CQH3); assay: as above
# Septin-10 = Septin-10 (UniProt Q9P0V9); assay: as above
# [9] = target: 26S proteasome regulatory subunit 7 (UniProt P35998); assay: as above
# [10] = target: 26S proteasome regulatory subunit 10B (UniProt P62333); assay: as above
# Tubulin beta-2B chain = Tubulin beta-2B chain (UniProt Q9BVA1); assay: as above
# Nucleobindin-1 = Nucleobindin-1 (UniProt Q02818); assay: cross-linking mass spectrometry
# 14-3-3 protein epsilon = 14-3-3 protein epsilon (UniProt P62258); assay: cross-link between two proteins; cross-linking mass spectrometry
# [11] = target: ATP synthase F(1) complex subunit alpha, mitochondrial (UniProt Q03265); assay: as above
# Histone H2B type 1-L = Histone H2B type 1-L (UniProt Q99880); assay: cross-linking mass spectrometry
# [12] = target: Elongation factor 1-alpha 2 (UniProt Q05639); assay: cross-link between two proteins; cross-linking mass spectrometry
substance,measurement,setting,value
"Creatine kinase B-type, P12277",listed as a hit,[1],yes
"Heat shock 70 kDa protein 4, P34932",listed as a hit,[2],yes
same,listed as a hit,[3],yes
"Ubiquitin carboxyl-terminal hydrolase 5, P45974",listed as a hit,[4],yes
"ATP synthase F(1) complex subunit alpha, mitochondrial, Q03265",listed as a hit,[5],yes
"Heterogeneous nuclear ribonucleoprotein A0, Q13151",listed as a hit,[6],yes
"Proteasome subunit alpha type-4, P25789",listed as a hit,[7],yes
"NADH dehydrogenase [ubiquinone] 1 subunit C2, Q9CQ54",listed as a hit,[8],yes
"Septin-7, Q16181",listed as a hit,Septin-10,yes
"Proteasome subunit alpha type-7, O14818",listed as a hit,[9],yes
"Ubiquitin-conjugating enzyme E2 K, P61086",listed as a hit,[4],yes
"26S proteasome non-ATPase regulatory subunit 7, P51665",listed as a hit,[10],yes
"Tubulin-specific chaperone A, O75347",listed as a hit,Tubulin beta-2B chain,yes
"Nucleobindin-2, P80303",listed as a hit,Nucleobindin-1,yes
"14-3-3 protein sigma, P31947",listed as a hit,14-3-3 protein epsilon,yes
"ATP synthase F(1) complex subunit epsilon, mitochondrial, P56382",listed as a hit,[11],yes
"Proteasome subunit alpha type-6, P60900",listed as a hit,[10],yes
"Ubiquitin-conjugating enzyme E2 N, P61088",listed as a hit,[4],yes
"Non-histone chromosomal protein HMG-14, P05114",listed as a hit,Histone H2B type 1-L,yes
"Elongation factor 1-beta, P24534",listed as a hit,[12],yes
